PLC-gamma1 inh: inhibitors of human phospholipase C gamma1; purified PLC-gamma1, fluorogenic substrate, fluorescence; inhibition, % at 12.2 µM; 370,000 compounds, 0.84% hits; AID 720700; in the data active means inhibition above about 9.5%
Rce1 inhib: inhibitors of yeast Ras-converting enzyme. calls only. AID 2563. yeast membranes, quenched prenylated peptide cleavage fluorescence. Q03530. 290,000 compounds, 0.27% hits;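 active means fall in fluorescence gain of 50% or more versus controls, with final raw signal at or below 3038400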;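 further: plate controls were neutral control wells for no effect and wells lacking membranes for full effect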
M18AAP inhibitor: PfM18AAP enzyme inhibition | recombinant PfM18AAP, H-Glu-NHMec fluorogenic cleavage | inhibition, % at 7.35 µM | 290,000 compounds, 1.2% hits;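 active means inhibition above the campaign mean inhibition over all tested compounds plus 3 SD, cut at about 28% in these data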;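 further: 0% = plate median of test compound wells and 100% = 2 mM ZnCl2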
PLCb3 inh: blocks human PLC-beta3 enzyme activity. AID 720704. Purified PLC-beta3, fluorogenic substrate, fluorescence. 370,000 compounds, 0.18% hits. Q01970. inhibition, % at 12.2 µM; in the data active means inhibition above about 11%;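 further: 0% = median of compound wells on plate and 100% = full blocker control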
NPR2 activator: GC-B (human) receptor activation; AID 1920062; 370,000 compounds, 0.11% hits; HEK293-GC-B cells, CNP EC30, cGMP TR-FRET; 0% at EC30 CNP, 100% saturating CNP; activation, % at 10 µM;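 active means activation at 10 µM reaching about 35% in either raw or pattern-adjusted values, limit read from the data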
NPR1 activator: GC-A (human) enzyme activation. HEK293 GC-A cells, cGMP TR-FRET, EC30 ANP; 0% at EC30 ANP, 100% saturating ANP. activation, % at 10 µM. 370,000 compounds, 0.14% hits; in the data active means activation above about 40%
* = called active by the depositor; i = inactive; / = no result shown; + = active, no number. Only some compounds are listed: those with a hit (about 2.2% of all), similar ones and a draw of the others.

SMILES	PLC-gamma1 inh	Rce1 inhib	M18AAP inhibitor	PLCb3 inh	NPR2 activator	NPR1 activator
CC(=O)NNc1nc(-c2ccc(NC(C)=O)cc2)cs1	-138	i	31*	-144	0	1
COC(=O)C12C=C3CC(c4ccc(C)s4)=C3C(=O)N1Cc1[nH]c3ccccc3c1C2 (stereo not given)	-54	/	/	-72	11	2
CC(C)(C)c1ccc(C#C[C@@H]2C=C[C@@H](O)[C@@H](COC(=O)NCc3ccccc3)O2)cc1	1	/	/	9	1	-2
CCOC(=O)[C@]12CCCC3=C1N(CCC3)C(=O)[C@@H](CC(=O)N1CCN(C(=O)c3ccco3)CC1)C2	3	/	/	-1	-1	6
Clc1ccc(Cl)c(-c2ccc(/C=N/c3ncn[nH]3)o2)c1	-1	i	30*	0	-5	4
CC(COc1ccc(Br)cc1)CN1CCC(C(O)(c2ccccc2)c2ccccc2)CC1 (stereo not given)	2	/	/	-2	-3	-15
Cn1cccc1C1C(C#N)=C(N)OC2=C1C(=O)CCC2 (stereo not given)	-6	i	28*	-8	5	-1
C=CCN(CC#Cc1ccc(C(F)(F)F)cc1)CC=C	3	/	/	7	-2	8
Nn1c(SCc2cccc3ccccc23)nnc1-c1cc(-c2ccc(Cl)cc2)n[nH]1	2	/	/	0	-2	-1
C#CCNC(=O)C[C@H]1C[C@@]2(C(=O)OC)C(=C[C@H](COCc3ccccc3)O[C@@H]2C)N(Cc2ccco2)C1=O	2	/	/	1	3	1
Cc1ccc(-c2nc3cnccn3c2Nc2ccc3c(c2)OCO3)cc1	-38	i	13	-51	50*	51*
CCC1CCCCN1C(=O)NC(=O)c1ccccc1 (stereo not given)	4	+	-9	-6	0	2
CN1C(=O)C[C@@](C#N)(C(=O)NCc2ccccc2)[C@H]1c1ccccc1	-2	/	/	3	3	3
CCOc1ccccc1/C=N/n1c(COc2ccccc2)n[nH]c1=S	7	i	31*	-2	-5	-9
CCCC[C@@H]1CNC(=S)N1CCc1cccc2ccccc12	3	+	-5	0	-6	-1
N#Cc1ccc(-c2cccnc2)nc1SCc1ccc(Cl)c(Cl)c1	0	i	0	-5	11	10
COC(=O)[C@]12C[C@H](CC(=O)N3CCC(c4ccccc4)CC3)C(=O)N(Cc3ccc(Cl)cc3Cl)C1=C[C@H](C1CCCC1)O[C@@H]2C	1	/	/	0	4	-2
CCn1ccnc1CN(C)Cc1cn(-c2cccc(C)c2)nc1-c1cccc(F)c1	8	i	-4	4	-8	-8
CC(C)[C@H]1/C(=C/C2CC2)N2C(=O)C[C@@H](c3ccccc3)N=C2N1Cc1ccc2c(c1)OCO2	-3	/	/	-4	-6	0
Cc1ccc(CNC(=O)Nc2ccc(F)cc2)n1C	-9	i	31*	-18	6	3
Nc1c(C(=O)NCc2ccccc2)sc2nc(N3CCOCC3)c3c(c12)CCCC3	i	+	11	i	36*	43*
Cc1ccc(-n2c(SCC(=O)Nc3ccc4c(c3)OCCO4)nnc2-c2cccnc2)cc1	-2	/	/	0	-16	-5
O=C(Nc1ccc(Oc2ccccc2)cc1)c1csc([C@@H]2O[C@H](CO)[C@H](O)[C@H](O)[C@H]2O)n1	9.7*	/	/	4	1	0
CCn1cc(/C=C(\NC(=O)c2ccccc2)C(=O)N2CCOCC2)c2ccccc21	-2	+	3	-13	1	-5
COc1ccc([N+](=O)[O-])cc1CSc1ccccn1	-1	+	2	-1	0	-3
SMILES	PLC-gamma1 inh	Rce1 inhib	M18AAP inhibitor	PLCb3 inh	NPR2 activator	NPR1 activator
CN(C)CC(C)(C)CNC(=S)NCc1ccc2c(c1)OCO2	0	+	2	2	2	2
COc1ccc(-c2nnc(SCC(=O)N/N=C(\C)c3ccc(-c4ccccc4)cc3)n2-c2ccc(C)cc2)cc1	3	/	/	3	-8	-3
CCOc1cc(C(c2c(C)[nH][nH]c2=O)c2c(C)[nH][nH]c2=O)ccc1O	6	i	30*	9	2	0
CC(C)CCn1c(=O)c2ccccc2n2c(=S)[nH]nc12	-4	i	29*	-12	2	2
Nc1nonc1-n1nnc(C(=O)N/N=C/c2ccccc2)c1CSc1ccc(Cl)cc1	0	+	-12	-1	2	-4
COCCSc1ccccc1C(=O)Nc1ccncc1	-1	i	7	1	-6	-1
CS(=O)(=O)N[C@@H]1C[C@@H]2O[C@@H](CO)CC[C@@H]2O[C@@H]1CCc1ccc(/C=C/c2ccccc2)cc1	-2	/	/	-10	5	6
CN(c1ccccc1)S(=O)(=O)c1ccc(NC(=O)c2nc(S(C)(=O)=O)ncc2Cl)cc1	-1	i	-67	-14	38*	49*
O=C(CN1C(=O)S/C(=C\c2cccc(Cl)c2)C1=O)NC1C=CS(=O)(=O)C1 (stereo not given)	-2	i	4	-10	-2	-2
CO[C@H]1C=CO[C@@]2(C)Oc3c(C)c(O)c4c(O)c(c5c(nc6cc(C)ccn65)c4c3C2=O)NC(=O)C(C)=CC=C[C@H](C)[C@H](O)[C@@H](C)[C@@H](O)[C@@H](C)[C@H](OC(C)=O)[C@@H]1C	/	i	48*	/	/	/
CC1CCN(C(=O)C2CCN(S(=O)(=O)c3ccc(-n4cnnn4)cc3)CC2)CC1	4	+	-7	-3	4	-2
CC(C(=O)N(C)C1CCS(=O)(=O)C1)N1C(=O)/C(=C/c2ccco2)SC1=S (stereo not given)	-2	i	31*	-15	3	-3
Cn1nc([N+](=O)[O-])nc1N1CCN(c2ccc(F)cc2)CC1	-2	i	28*	1	-1	4
O=C1ON=C(c2ccccc2)/C1=C/c1ccco1	-11	i	2	-24	35*	36
COCCCNc1ncnc2c1cnn2-c1ccc(C)cc1C	1	i	-57	-3	-3	-1
NC(=O)CSC1=Nc2ccccc2C2=NC(c3ccccc3)C(=O)N12 (stereo not given)	-20	+	2	-20	8	4
COc1cc(C(c2c(C)[nH][nH]c2=O)c2c(C)[nH][nH]c2=O)ccc1OC(C)C	-2	i	19	3	1	7
CN1/C(=C/C=C/c2n(C)c3cc([N+](=O)[O-])c([N+](=O)[O-])cc3[n+]2C)C(C)(C)c2ccccc21	9.7*	/	/	13*	-1	-8
C=CCNc1nc(=S)[nH]c2cc(OC)c(OC)cc12	-2	i	6	-1	37*	41*
COc1cccc(-c2nnc(SCC(=O)Nc3cccc4ccccc34)n2Cc2ccco2)c1	5	/	/	-5	20	14
COCCCN1CCC2(CCC(c3ccccc3)CC2)C1=O (stereo not given)	1	/	/	4	-2	2
O=C(Cn1ncc2c3ccccc3n(Cc3ccccc3F)c2c1=O)N1CCN(c2ccccn2)CC1	1	i	-3	-3	41*	22
CCCCNC(=O)C1(C(=O)c2ccc(OC)cc2)CC(C(=O)OCC)=NO1 (stereo not given)	3	/	/	1	7	0
CCOc1ccc(-n2c(SCC(=O)Nc3cccc4ccccc34)nnc2-c2ccco2)cc1	1	/	/	1	-2	0

High-throughput results deposited in PubChem by several laboratories.
